# Experimental data taken from PubChem BioAssay.
# Values without a mark were called inactive. How the calls were made is not given here.
# Target: Pantothenate synthetase (Mycobacterium tuberculosis (strain ATCC 25618 / H37Rv)) (UniProt P9WIL5)
# Assay: Coupled enzyme confirmation of inhibitors against recombinant Mtb PanC (AID 375);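 further: 0% = full reaction with vehicle and 100% = no enzyme background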
# Details: coupled enzyme assay; at 10 µM, stronger effect = higher value
# Sequence of Pantothenate synthetase (Mycobacterium tuberculosis (strain ATCC 25618 / H37Rv)) (P9WIL5 whole entry, looked up): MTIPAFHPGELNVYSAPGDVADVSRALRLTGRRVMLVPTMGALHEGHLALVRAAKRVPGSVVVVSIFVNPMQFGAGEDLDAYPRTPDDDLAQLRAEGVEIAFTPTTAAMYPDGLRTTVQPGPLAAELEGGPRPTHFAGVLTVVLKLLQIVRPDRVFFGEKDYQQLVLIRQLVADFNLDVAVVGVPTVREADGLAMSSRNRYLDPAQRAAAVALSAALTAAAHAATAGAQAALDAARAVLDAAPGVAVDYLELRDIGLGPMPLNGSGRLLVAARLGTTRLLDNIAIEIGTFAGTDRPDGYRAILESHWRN
row,SMILES,inhibition
1,Cc1ccccc1NC(=O)c1ccccc1,10%
2,CCn1c(SCC(=O)Nc2ccc3c(c2)OCO3)nnc1-c1cnccn1,0%
3,CCCCOC(=O)n1c(SCC(=O)N(CC)CC)nc2ccccc21,0%
4,Cc1nc(NCc2ccccn2)c2ccccc2n1,7%
5,CCOC(=O)N1CCN(C(=O)CN(C2CCCCC2)S(=O)(=O)c2ccc(F)cc2)CC1,0%
6,O=C(O)c1cccc(CN2C(=O)SC(Nc3ccccc3)C2=O)c1 (stereo not given),4%
7,CCCC(C(=O)NCc1ccco1)N(C(=O)CNS(=O)(=O)c1ccc(Cl)cc1)C1CCCC1 (stereo not given),0%
8,O=C(NCc1nc2ccccc2[nH]1)c1ccc(Cl)c(S(=O)(=O)N2CCCC2)c1,1%
9,OCc1nc2ccccc2n1CCCOc1ccccc1,0%
10,Cc1cc2c(c(=O)n1CCc1ccccc1)C(C(C)C)C(C#N)=C(N)O2 (stereo not given),5%
11,O=C(Cn1nnc2ccccc2c1=O)NC1CCCc2ccccc21 (stereo not given),5%
12,CC(C)COc1ccc(C2NC(=O)NC2=O)cc1 (stereo not given),0%
13,CN(Cc1ccccc1)S(=O)(=O)c1ccc(S(=O)(=O)N2CCN(CCC#N)CC2)cc1,0%
14,CCOC(=O)CSc1nc2sc(C)c(C)c2c(=O)n1C,0%
15,CC(=O)NC(C)C(=O)OCC(=O)Nc1ccc(Br)cc1 (stereo not given),0%
16,Cc1ccccc1N(C)S(=O)(=O)c1ccc2[nH]cc(C(=O)NCC3CCCO3)c(=O)c2c1 (stereo not given),10%
17,O=C(Nc1ccc(NC(=O)c2ccco2)nc1)c1cccnc1,0%
18,Cc1nn(-c2ccc(F)cc2)c2nc(N)c(C#N)c(-c3cccs3)c12,6%
19,CCc1ccccc1-n1c(SCC(=O)N2CCCC2)nnc1-c1ccccn1,0%
20,CC(C(=O)NCc1cccnc1)N1C(=O)c2ccccc2C1=O (stereo not given),0%

row,SMILES,inhibition
1,CCOc1ccc(-c2cn(S(=O)(=O)c3cccc4nsnc34)nc2N)cc1,0%
2,COc1ccccc1NC(=O)Cc1noc(CSc2cc(C)c3ccccc3n2)n1,0%
3,CCOC(=O)CN1C(=O)C(=O)c2cccc(C)c21,0%
4,Cc1ccc(S(=O)(=O)Cn2nnnc2CN(Cc2ccco2)CC2CCCO2)cc1 (stereo not given),3%
5,COc1cccc(-n2c(C)nc3c(cnn3-c3ccc(Cl)cc3)c2=O)c1,4%
6,CCS(=O)(=O)c1ccc(S(=O)(=O)CC)s1,0%
7,CCn1c(C(C#N)/C(=N\S(=O)(=O)c2cccs2)c2ccccc2)nc2ccccc21 (stereo not given),6%
8,CC1CCCC(N2CCN(C(=O)c3ccc(F)cc3)CC2)C1 (stereo not given),0%
9,O=C(NCC(=O)N(c1cnc2ccccc2c1)C(C(=O)NC1CCCC1)c1ccncc1)c1ccco1 (stereo not given),0%
10,Cc1ccc(C2C(C#N)=C(N)Oc3cc4c(cc32)OCO4)cc1 (stereo not given),8%
11,Cn1c(=O)[nH]c(=O)c2c1nc(N1CCc3ccccc3C1)n2CCSc1nc2ccccc2s1,4%
12,COc1cc2c(cc1OC)C(c1ccccc1O)N(C1CC(=O)N(c3ccccc3)C1=O)CC2 (stereo not given),0%
13,COc1ccc(-n2c(N)c(C(=O)NCc3ccco3)c3nc4ccccc4nc32)c(OC)c1,4%
14,CCc1nccn1S(=O)(=O)c1ccc(C)c(C)c1,0%
15,Cc1ccccc1OCC(O)CN (stereo not given),0%
16,N#Cc1ccc(CSc2nnc(-c3cccs3)n2-c2ccccc2)cc1,0%
17,CCn1cc(C(=O)NCCCOC)c(=O)c2cc(S(=O)(=O)N(C)C)ccc21,0%
18,Cn1c(Cc2csc(N)n2)nnc1SCC(=O)NCc1ccccc1,3%
19,COc1cccc(CNc2cccc3cccnc23)c1O,0%
20,CCCc1cc(C(=O)Nc2ccccc2C(=O)OC)no1,0%
